For 40 compounds, Potency results are on record in PubChem BioAssay (Tox21).

Results filed as inconclusive are left out. Entries that show only a call come without a potency. Active and inactive are the calls of the source. The call rests on the fitted dose curve; in most records, active means well fitted inhibition curve with a large enough effect in the repeat runs; inconclusive means weak or mixed curves; inactive means flat fitted curve, though single readings scatter.

This experiment in a line: qHTS assay to identify small molecule HDAC inhibitors (AID 1259364). Further: top concentration of the series differs between compounds; nearly all actives have a fitted effect of over 45% in size. To be noted: HCT-116 HDAC-Glo I/II luminescence, 2 h; series mostly up to 92.4 µM. From the text: U.S. Tox21 Program National Center for Advancing Translational Sciences [NCATS] NIH Chemical Genomics Center [NCGC] U.S. Environmental Protection Agency [EPA] National Institutes of Environmental Health Sciences [NIEHS] National Toxicology Program [NTP] U.S. Food and Drug Administration [FDA] Tox21 Assay Overview: Histone deacetylases (HDACs) are a group of epigenetic enzymes that regulate gene expression by histone deacetylation. HDACs are capable of introducing epigenetic modifications and such aberrations contribute to the onset and progression of several human diseases, thus making HDACs a popular therapeutic target. For identifying endogenous class I/II HDAC inhibitors a homogenous, luminogenic HDAC I/II cell based assay was used to measure the relative activity of class I and II HDACs from cells. Wild type HCT-116 cells were used to screen Tox21 libraries for identifying class I/II HDAC inhibitors.
Tox21 Assay Protocol Summary: HCT-116 cells were dispensed at 1,500 per well in 5uL of culture medium into white solid bottom 1536-well plates (Greiner Bio-One, Monroe, NC) using a Multidrop Combi (Thermo Scientific, Waltham, MA) dispenser. The assay plates were incubated at 37 C and 5% CO2 for an overnight, and then 23nL of compounds dissolved in DMSO and positive control were transferred using a Pintool station (Wako, San Diego, CA). The assay plates were incubated at 37C and 5% CO2 for 2hr. After compound treatment, 4uL of HDAC-Glo reagent (Promega Corporation, Madison, WI) was added to each well of the assay plates using Flying Reagent Dispenser (FRD, Aurora Discovery, San Diego, CA) and incubated the assay plates at room temperature for 30min. The luminescence signal was quantified using a ViewLux plate reader (Perkin Elmer, Shelton, CT).
(qHTS replaces the single test concentration by a dilution series.)
For the compound `CC1=C(C(=O)Nc2ccccc2)S(=O)(=O)CCO1`, the Potency result was “inactive”. With `N#CC(Cl)(Cl)Cl` the entry was “inactive”; with `O=C(CCN1CC1)OCC(CO)(COC(=O)CCN1CC1)COC(=O)CCN1CC1`, “inactive”; with `Fc1cc(Br)ccc1CBr`, “inactive”. For `CC(=O)Nc1cc([As](=O)(O)O)ccc1O`, the Potency entry is “inactive”. With `N#CC(O)c1ccccc1` (stereo not given) the entry was “inactive”; with `COc1cc(C[C@@H](C)N)c(OC)cc1C`, “inactive”; with `CCOP(=S)(OCC)SCSP(=S)(OCC)OCC`, “inactive”. With `C#C[C@]1(O)C=C[C@H]2[C@@H]3CCC4=CC(=O)CC[C@@H]4[C@H]3CC[C@@]21CC` the entry was “inactive”; with `Nc1ccccc1Cl`, “inactive”; with `O=CNC(N1CCN(C(NC=O)C(Cl)(Cl)Cl)CC1)C(Cl)(Cl)Cl` (stereo not given), “inactive”. For `CCOC(=O)C1(c2ccccc2)CCN(CCc2ccc(N)cc2)CC1`, the Potency result is “inactive”. With `O=C(N[C@H]1CN2CCC1CC2)c1cc2ccoc2cn1` the entry was “inactive”. On to `C[C@]12CC[C@H]3[C@@H](CC=C4C[C@@H](O)CC[C@@]43C)[C@@H]1CC[C@@H]2O`, for which the Potency result is “inactive”. Regarding `CCOC(=O)/C=C(C)/C=C/C[C@@H](C)CCCC(C)C`, the Potency result was “inactive”.

In the case of `CCCCC(=O)Cl`, the Potency result is “inactive”.

For `COC(C)(C)C`, the Potency result was “inactive”. As for `N#CCNCC#N`, the Potency entry was “inactive”. The same measure for `O=[N+]([O-])c1ccc2c3c(cccc13)CC2`: “inactive”; for `O=[N+]([O-])c1cccc(O)c1`: “inactive”; for `CC1(C)CON(Cc2ccccc2Cl)C1=O`: “inactive”. The same measure for `CCCSC(=O)Cl`: “inactive”.

Regarding `CCC(=O)c1ccccc1`, the Potency entry is “inactive”. With `O=[N+]([O-])c1ccc(CBr)cc1` the entry was “inactive”; with `CCOC(=O)CP(=O)(OCC)OCC`, “inactive”. The same measure for `CCCCN(CCCCO)N=O`: “inactive”; for `Nc1c(Br)cc([N+](=O)[O-])cc1[N+](=O)[O-]`: “inactive”. With `O=[N+]([O-])c1cccc2cccnc12` the entry was “inactive”; with `c1cc2c(c(N3CCNCC3)c1)OCCO2`, “inactive”; with `CC1COC2(c3ccccc3Cl)c3cc(Cl)ccc3NC(=O)CN12` (stereo not given), “inactive”. On to `CC1(C)COP(Oc2ccccc2)OC1`, for which the Potency result is “inactive”.

On to `CCCCOC(=O)c1ccccc1N`, for which the Potency entry was “inactive”. For `N#CCCC#N`, the Potency result was “inactive”.

Consider `Nc1cc2c3c(c1)C(c1ccccc1)=N[C@@H](NC(=O)c1cccnc1)C(=O)N3CC2`, for which the Potency entry is “inactive”. With `Nc1cnn(-c2ccccc2)c(=O)c1Cl` the entry was “inactive”. As to `NC(=O)O`, the Potency entry was “inactive”. The same measure for `OC(Cn1cncn1)(c1ccc(F)cc1)c1ccccc1F` (stereo not given): “inactive”; for `C[C@@H]1CN(C2CCC(C#N)(c3ccc(F)cc3)CC2)CC[C@]1(C(=O)O)c1ccccc1` (stereo not given in full): “inactive”; for `Nc1cc(Cl)ccc1O`: “inactive”. The same measure for `C=CCC1=C(C)[C@@H](OC(=O)[C@@H]2[C@@H](C=C(C)C)C2(C)C)CC1=O`: “inactive”.
